# Screens as filed in PubChem.
# HT1080-NT tox: qHTS for induction of synthetic lethality in tumor cells producing 2HG: qHTS for the HT-1080-NT fibrosarcoma cell line; Potency, µM (top dose mostly 46.1 µM), for the others: at the top dose activity, negative = less viability, hits mostly cytotoxic; AID 686970, 2013; HT-1080-NT fibrosarcoma viability, CellTiter-Glo ATP luminescence, 48 h; 1.6% of 360,000 active;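 note: NT is the 2HG producing partner of a matched IDH1 knockdown line; 0% = DMSO-treated cells and -100% = media-only wells without cells; nearly all actives have a fitted effect of over 55% in size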
#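 Compounds were tested in concentration-response format on HT-1080-NT cells for 48 hours at 37 degrees C. Cell viability came from CellTiter-Glo luminescence; curves were classified by r2, response magnitude and activity.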
# TDP1 cell noCPT: qHTS for Inhibitors of human tyrosyl-DNA phosphodiesterase 1 (TDP1): qHTS in cells in absence of CPT | 15% of 420,000 active | DT40 Tdp1-/- hTDP1 cells, no CPT, ATP luminescence, 48 h | Potency, µM (top dose mostly 46.2 µM), for the others: top-dose activity change, negative = growth inhibition, most hits filed as inhibitors | AID 686978, 2013; note: % is set by controls: 0 for no effect and ±100 for the full control effect; nearly all actives have a fitted effect of over 55% in size
#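 DT40 Tdp1-/-;hTDP1 cells, no CPT (DMSO vehicle only), 400 cells/well; compounds pin-transferred; ≥48 hr, 37 °C; CellTiter-Glo 30 min RT dark, luminescence read.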
# HepG2 tox: qHTS for Inhibitors of TGF-b: Cytotox Counterscreen; HepG2 CAGA-GFP viability, ATP luminescence, 18 h; Potency, µM (doses to about 46.1 µM), without a hit: at the highest dose activity change, negative = cytotoxicity, most hits filed as cytotoxic; 0.76% of 410,000 active
#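 HepG2 CAGA-GFP cells (1000/well, DMEM with 1% FBS) received compound, then TGF-beta at 500 pg/mL final, and were incubated 18 hours at 37 degrees C. Viability was read by CellTiter-Glo luminescence. Media-only wells were set as complete cell-killing and DMSO as no toxicity.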
# HT1080 IDH1KD tx: qHTS for induction of synthetic lethality in tumor cells producing 2HG: qHTS for the HT-1080-IDH1KD cell line. HT-1080 IDH1 knockdown viability, ATP luminescence, 48 h. Potency, µM (top dose mostly 46.1 µM), for inactives: at the highest dose activity, negative = toxicity, actives largely listed as cytotoxic. 2% of 360,000 active;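 note: 0% = DMSO wells and -100% = cell-free medium wells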
#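 Viability of IDH1-knockdown HT-1080 fibrosarcoma cells was assessed by CellTiter-Glo after 48 h at 37 °C with titrated compound; concentration-effect curves were classified by fit quality and response size.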
# TDP1 cell CPT: qHTS for Inhibitors of human tyrosyl-DNA phosphodiesterase 1 (TDP1): qHTS in cells in presence of CPT; Potency, µM (top dose mostly 46.2 µM), for the others: top-dose activity change, negative = growth inhibition, actives largely listed as inhibitors; 12% of 420,000 active; AID 686979, 2013; chicken DT40 Tdp1-/-;hTDP1 cells + 20 nM CPT, ATP luminescence, 48 h; note: % is set by controls: 0 for no effect and ±100 for the full control effect; nearly all actives have a fitted effect of over 55% in size
#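 Chicken DT40 Tdp1-/- cells stably complemented with human TDP1 were seeded at 400 cells/well in medium containing 20 nM camptothecin, exposed to pin-transferred compounds, and grown at 37 °C for at least 48 hr. Viability was read as ATP luminescence.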
# TGFb SMAD3 inh: qHTS for Inhibitors of TGF-b. HepG2 CAGA-GFP TGF-b/SMAD3 reporter, GFP fluorescence, 18 h; TGF-beta stimulated, 500 pg/mL final. Potency, µM (top dose mostly 46.1 µM), inactives show at the top dose activity, negative = inhibition, most hits filed as inhibitors. 1.2% of 410,000 active. AID 588855, 2011; note: % is set by controls: 0 for no effect and ±100 for the full control effect; nearly all actives have a fitted effect of over 65% in size
#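 HEPG2 CAGA-GFP reporter cells (1000/well, DMEM with 1% FBS) received compounds, then recombinant TGF-beta at 500 pg/mL final for 18 hours at 37 degrees C. Per-cell GFP summed per well was normalised to unstimulated and stimulated DMSO controls before curve fitting.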
# * marks the source's active call; other numbers are inactive results; ? = inconclusive; nt = not tested or not shown; [ ] = another dose, or the depositor's remark. In the library only some 17% were active in any assay of this set; here they are far more common. Calls come from the whole dose curve; as a rule, active = well fitted curve in the direction sought with a large enough effect; inconclusive = small, poorly fitted or top-dose-only effect, or another doubt; inactive = no such curve, though single readings can be large; an effect the other way counts as inactive or inconclusive. Potency is the fitted concentration of half-maximal effect.
SMILES,HT1080-NT tox,TDP1 cell noCPT,HepG2 tox,HT1080 IDH1KD tx,TDP1 cell CPT,TGFb SMAD3 inh
CCOc1ccc(CC(=O)Nc2c(C(=O)Nc3ccc(OC)cc3OC)oc3ccccc23)cc1,nt,?,-5%,nt,?,5%
COC(=O)C1=C(C(=O)OC)[C@]2([C@H]3CC=CCN[C@@H](Cc4ccccc4)C(=O)N3Cc3ccccc3)C=C[C@H]1O2,-18%,15µM*,-2%,-28%,18µM*,-33%
O=C(COc1ccc(S(=O)(=O)N2CCOCC2)cc1)NCCc1ccc(Cl)cc1,-15%,18µM*,-18%,-15%,?,-2%
CCN(C(=O)Cn1nc(C)c([N+](=O)[O-])c1C)c1c(N)n(Cc2ccccc2)c(=O)[nH]c1=O,3%,-1%,-15%,11%,-19%,6%
CS(=O)(=O)c1ccc(NC(=O)c2cccc(S(=O)(=O)N3CCN(Cc4ccccc4)CC3)c2)cc1,-3%,?,-2%,-2%,?,?
Cn1c(-c2ccc(F)c(F)c2)cc2onc(-c3ccccc3)c2c1=O,-1%,23µM*,-4%,0%,16µM*,?
Cc1c(N)nc([C@H](CC(N)=O)NC[C@H](N)C(N)=O)nc1C(=O)N[C@H](C(=O)N[C@H](C)[C@@H](O)[C@H](C)C(=O)N[C@H](C(=O)NCCc1nc(-c2nc(C(=O)NCCCCN=C(N)N)cs2)cs1)[C@@H](C)O)[C@@H](O[C@@H]1O[C@@H](CO)[C@@H](O)[C@H](O)[C@@H]1O[C@H]1O[C@H](CO)[C@@H](O)[C@H](OC(N)=O)[C@@H]1O)c1cnc[nH]1,nt,0.94µM*,nt,nt,1.2µM*,nt
CN(CC(=O)Nc1ccc(F)cc1)C(=O)CN1C(=O)NC(CCc2ccccc2)C1=O (configuration not stated),-4%,26µM*,2%,-14%,12µM*,4%
COc1ccc(CNC(=O)CNS(=O)(=O)c2ccc(Cl)cc2)cc1,20%,-2%,8%,11%,2%,-6%
C/C(=N\Nc1ccc(Cl)c(C(=O)O)c1)c1cccc([N+](=O)[O-])c1,8%,-10%,-6%,22%,-3%,0%
Cc1cccc(N2CCN(C3(c4ccccc4)C(=O)c4ccccc4C3=O)CC2C)c1 (configuration not stated),nt,?,-26%,nt,-29%,-5%
COc1ccc(C)cc1NC(=O)C1CCN(S(=O)(=O)c2ccc3c(c2)NC(=O)CO3)CC1,-4%,-9%,-37%,2%,-26%,-15%
Cc1ccccc1NC(=O)Nc1nc(C(N)C2CCCCC2)cs1 (configuration not stated),?,?,-53%,?,23µM*,?
CSc1ncc(Cl)c(C(=O)Nc2c(C(=O)c3ccc(C)c(F)c3)oc3ccccc23)n1,nt,7%,1%,nt,5%,-8%
CC1CC(C)CN(C(=O)CSc2nc(N)cc(=O)[nH]2)C1 (configuration not stated),-2%,-25%,0%,-5%,-2%,-11%
Cc1cccc2c1-c1sc(C(=O)N(C)c3cccc(C(F)(F)F)c3)cc1CO2,nt,23µM*,-1%,nt,?,14%
CC(CCCN(C)C)C(Cc1ccccc1)c1ccccc1 (configuration not stated),?,?,-49%,16µM*,?,-11%
CCOc1ccc(C(=O)OCC(=O)NC2CCCCCCC2)cc1,0%,?,-3%,-3%,?,-11%
CCOc1ccc2nc(NC(=O)CSc3nc4c(c(=O)n(C)c(=O)n4C)n3C(C)C)sc2c1,-7%,15µM*,1%,4%,23µM*,?
Cc1cccc(C)c1NC(=O)c1ccc(OCc2c(C)noc2C)cc1,-3%,16µM*,-14%,-16%,?,11%
CS(=O)(=O)Nc1cccc(-c2cncnc2NCc2ccccc2)c1,nt,10%,nt,nt,-3%,nt
c1ccc(CCn2c3ccccc3c3nnc(SCc4ccc5nonc5c4)nc32)cc1,?,16µM*,-32%,7.1µM*,15µM*,-5%
CCOc1ccc(NC(=O)CN(C)S(=O)(=O)c2ccc3[nH]c4c(c3c2)CCCC4)cc1,nt,?,-18%,nt,?,?
CC1CCCCN1c1cc2c(cc1F)c(=O)c(S(=O)(=O)c1ccccc1)cn2Cc1ccccc1 (configuration not stated),nt,8.2µM*,-7%,nt,8.2µM*,-16%
COCCNC(=O)C1(C)CCCN(C(=O)CCc2ccccc2)C1 (configuration not stated),17%,-5%,-2%,4%,-18%,23%
SMILES,HT1080-NT tox,TDP1 cell noCPT,HepG2 tox,HT1080 IDH1KD tx,TDP1 cell CPT,TGFb SMAD3 inh
CC1=C(C(=O)c2ccccc2)C(c2ccc(OC(F)F)cc2)NC(=S)N1 (configuration not stated),?,?,-7%,15µM*,?,?
Cc1ccc(S(=O)(=O)N2CCN(c3nc(-n4c(=O)[nH]c5ccccc54)nc4ccccc34)CC2)cc1,-8%,13µM*,nt,-6%,11µM*,nt
COC(=O)c1ccc2c(c1)C(=O)/C(=C/c1ccc(C)cc1)O2,-5%,13µM*,-3%,-3%,18µM*,?
O=C(Nc1ccc2ccccc2c1)OC1CCS(=O)(=O)C1 (configuration not stated),10%,-22%,nt,-2%,7%,nt
Cc1ccc(CNC(=O)c2ccc3c(=O)c(O)c(-c4ccc(C)cc4)[nH]c3c2)cc1,7%,6.5µM*,-33%,10%,4.1µM*,?
CC(=O)c1ccc(Nc2nc(C(N)C(C)C)cs2)cc1 (configuration not stated),1%,?,-1%,0%,?,-7%
O=C(Cn1cccn1)N1CCOc2c(cc(-c3ncc(C(F)(F)F)cc3Cl)cc2OCC2CCCO2)C1 (configuration not stated),nt,-17%,nt,nt,-15%,nt
